Data from PubChem BioAssay (Tox21).
Records with an inconclusive call do not appear. Activity calls are given as the source filed them. Unless noted, calls follow the shape of the full dose curve.

What was measured:
[1] = Nuclear factor erythroid 2-related factor 2/antioxidant responsive element (Nrf2/ARE) small molecule agonists: qHTS cell viability counter screen in human keratinocytes (AID 1919968; active = well fitted curve in the direction sought with a large enough effect in the repeat runs; an effect the other way counts as inactive or inconclusive; also: nearly all actives have a fitted effect of over 55% in size; also: potency is read from the fitted curve at half-maximal effect)
Summary of the method: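 Cells of the KeratinoSens line were plated at 1,500 per well and left for 5 h before compound transfer from DMSO stocks. After a 23 h incubation (37 C, 5% CO2), CellTiter-Fluor was added. Signal was taken as fluorescence intensity 1 h later.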

[2] = Nuclear factor erythroid 2-related factor 2/antioxidant responsive element (Nrf2/ARE) small molecule agonists: luciferase reporter gene qHTS assay in human keratinocytes (AID 1919969); also: nearly all actives have a fitted effect of over 35% in size; also: potency is read from the fitted curve at half-maximal effect
[3] = target: Gonadotropin-releasing hormone receptor (Homo sapiens) (UniProt P30968); test: Human gonadotropin-releasing hormone receptor (GnRHR) small molecule agonists, calcium flux assay in GnRHR-HEK293 cells (AID 1920063); also: nearly all actives have a fitted effect of over 35% in size
Summary of the method: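 Compounds dissolved in DMSO are pin-transferred onto dye-loaded GnRHR-HEK293 cells, which were seeded 18 h before at 37 C/5% CO2. Calcium signal is read as fluorescence intensity at 1 s intervals for 3 min.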

[4] = target: KiSS-1 receptor (Homo sapiens) (UniProt Q969F8); test: Human kisspeptin (KISS1R) small molecule agonists, calcium flux assay in KISS1R-HEK293 cells (AID 1920064; active = well fitted curve in the direction sought with a large enough effect in the repeat runs; an effect the other way counts as inactive or inconclusive)
Summary of the method: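 Cell line: HEK293, stable human KISS1R. Dye loading 1 h at 37 C after 18 h culture. Read: kinetic fluorescence, 480/540 nm, 3 min at 1 s intervals.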

[5] = G protein-coupled receptor (GPCR) small molecule agonists, calcium flux assay: HEK293 wild type cell line counter screen (AID 1920065)
Summary of the method: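 Tox21 10K compounds, 15 concentrations each in triplicate, pin-transferred in DMSO onto dye-loaded cells; kinetic read at 480/540 nm for 3 min, 1 s intervals.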

[6] = p53 small molecule agonists, cell-based qHTS assay with human liver microsomes: qHTS cell viability counter screen (AID 1963579); also: nearly all actives have a fitted effect of over 45% in size
Summary of the method: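 In this multiplexed counter screen, the reporter plates were subsequently treated with CellTiter-Glo so that cell viability, reflected by luminescence, could be recorded for p53RE-bla cells dosed 16 h with compounds under microsomal activation (HLM and NADPH).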

[7] = p53 small molecule agonists, cell-based qHTS assay with rat liver microsomes: qHTS cell viability counter screen (AID 1963580); also: nearly all actives have a fitted effect of over 45% in size
Summary of the method: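 Counter screen for cytotoxicity under metabolic activation: rat liver microsomes and NADPH, 0.5 mg/mL final each, added with compounds to p53RE-bla HCT-116 cells; 16 h at 37 C, then ATP luminescence read.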

[8] = target: 5-hydroxytryptamine receptor 2A (Homo sapiens) (UniProt P28223); test: 5-hydroxytryptamine receptor 2A (HTR2A) small molecule antagonists, cell-based qHTS assay (AID 1963586); also: nearly all actives have a fitted effect of over 45% in size
Summary of the method: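 CHO cells stably expressing human HTR2A were plated for 18 h at 37 C, then loaded with calcium dye for 1 h. Compounds were preincubated 5 min at room temperature before DOI (4 nM solution) was added. Kinetic fluorescence was read for 3 min.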

[9] = target: 5-hydroxytryptamine receptor 2A (Homo sapiens) (UniProt P28223); test: 5-hydroxytryptamine receptor 2A (HTR2A) small molecule agonists, cell-based qHTS assay (AID 1963587); also: nearly all actives have a fitted effect of over 30% in size
Summary of the method: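 HTR2A-CHO cells, plated 18 h at 37 C/5% CO2, dye-loaded 1 h at 37 C; compounds in DMSO added by pin tool (agonist mode). Intracellular calcium flux read as kinetic fluorescence on FDSS over 2 min at 1 s intervals.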

[10] = target: Muscarinic acetylcholine receptor M1 (Homo sapiens) (UniProt P11229); test: Cholinergic receptor muscarinic 1 (CHRM1) small molecule antagonists, cell-based qHTS assay (AID 1963588); also: nearly all actives have a fitted effect of over 40% in size; also: potency is read from the fitted curve at half-maximal effect
Summary of the method: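 Compounds were tested at 15 concentrations in three independent runs. Dye-loaded CHRM1-CHO cells were exposed 5 min at room temperature before stimulation by acetylcholine added at 50nM. Intracellular calcium was read kinetically on FDSS for 3 min.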

[11] = cAMP Responsive Elements (CRE) small molecule antagonists, cell-based qHTS assay (AID 1963591; active = well fitted inhibition curve with a large enough effect in the signal ratio in the repeat runs, not every such curve was filed as active; the % refers to the signal ratio)
Summary of the method: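 First, CRE-bla HEK293T cells settled 18 h at 37 C. Next, compound and 0.25 uM final NKH477 were applied for 3 h. Last, LiveBLAzer B/G substrate was loaded for 2 h at room temperature.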

[12] = target: Beta-2 adrenergic receptor (Homo sapiens) (UniProt P07550); test: Adrenergic beta2 receptor (ADRB2) small molecule antagonists, cell-based qHTS assay (AID 1963592); also: series mostly up to about 92 µM; nearly all actives have a fitted effect of over 50% in size
Summary of the method: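 Assay format: CHO-ADRB2 cells, 18-20hr seeding at 37C/5% CO2, then compound plus 1nM isoproterenol agonist mix for 0.5hr RT. Homogeneous time-resolved fluorescence cAMP detection after 1hr, expressed as 665/615 nm ratio.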

[13] = target: Beta-2 adrenergic receptor (Homo sapiens) (UniProt P07550); test: Adrenergic beta2 receptor (ADRB2) small molecule agonists, cell-based qHTS assay (AID 1963593);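 also: CHO cells stably overexpressing human ADRB2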
Summary of the method: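 CHO cells stably over-expressing ADRB2 were plated overnight at 37C, then dosed with compounds plus a stimulation mix containing 100uM IBMX and 25uM Ro-20-1724 for 0.5hr at room temperature. cAMP was measured by HTRF competition, 1hr.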

[14] = target: D(2) dopamine receptor (Homo sapiens) (UniProt P14416); test: Dopamine D2 receptor (DRD2) small molecule agonists, cell-based qHTS assay (AID 1963594); also: nearly all actives have a fitted effect of over 35% in size
Summary of the method: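 HEK293 cells stably expressing DRD2 were cultured 24 h at 37 C, then given Ro20-1724 (0.1 mM final) and compounds for 10 min at room temperature. NKH477 (200nM) was then added for 30 min. cAMP was read by HTRF.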

[15] = target: D(2) dopamine receptor (Homo sapiens) (UniProt P14416); test: Dopamine D2 receptor (DRD2) small molecule antagonists, cell-based qHTS assay (AID 1963595; active = well fitted inhibition curve with a large enough effect in the signal ratio in the repeat runs, with a control signal flat; the % refers to the signal ratio)
Summary of the method: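 DRD2-HEK293; 0.1 mM Ro20-1724; cpd 10 min RT; NKH477 200 nM + quinpirole 12 nM, 30 min RT; HTRF cAMP (cAMP-d2/anti-cAMP cryptate), 665/620 nm ratio after 1 h.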

[16] = cAMP Responsive Elements (CRE) small molecule agonists, cell-based qHTS assay (AID 1963590)
Summary of the method: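 HEK 293T cells stably bearing CRE-bla were plated at 2,000 cells per well and rested 18 h. Compounds, positive controls or DMSO were added for 3 h at 37 C. LiveBLAzer B/G substrate was then loaded for 2 h at room temperature.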

[17] = p53 small molecule agonists, cell-based qHTS assay: qHTS cell viability counter screen (AID 1963581); also: nearly all actives have a fitted effect of over 45% in size; also: potency is read from the fitted curve at half-maximal effect
Summary of the method: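 ATP content measured by luminescence in HCT-116 p53RE-bla cells treated 16 h at 37 C, same wells as the reporter screen.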

[18] = target: Muscarinic acetylcholine receptor M1 (Homo sapiens) (UniProt P11229); test: Cholinergic receptor muscarinic 1 (CHRM1) small molecule agonists, cell-based qHTS assay (AID 1963589); also: nearly all actives have a fitted effect of over 35% in size
Summary of the method: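 Homogeneous fluorescence calcium flux, agonist mode. Human M1-expressing CHO cells; compound dosed at 15 concentrations, three independent runs; signal sampled every 1 sec.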

Measured: Potency

Sequence of D(2) dopamine receptor (Homo sapiens) (P14416 whole entry, looked up): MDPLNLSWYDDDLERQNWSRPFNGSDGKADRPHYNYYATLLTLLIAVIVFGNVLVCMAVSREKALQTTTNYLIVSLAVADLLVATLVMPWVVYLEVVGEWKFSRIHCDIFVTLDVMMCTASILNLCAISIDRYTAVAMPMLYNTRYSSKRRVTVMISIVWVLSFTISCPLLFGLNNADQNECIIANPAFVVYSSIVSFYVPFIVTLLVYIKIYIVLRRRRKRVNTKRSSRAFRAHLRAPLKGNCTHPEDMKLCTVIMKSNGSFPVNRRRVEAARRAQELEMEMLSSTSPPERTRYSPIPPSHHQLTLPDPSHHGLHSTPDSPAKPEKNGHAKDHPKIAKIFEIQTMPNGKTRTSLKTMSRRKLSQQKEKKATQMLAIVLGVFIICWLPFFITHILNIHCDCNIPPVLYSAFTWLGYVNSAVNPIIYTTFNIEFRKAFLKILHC
Sequence of 5-hydroxytryptamine receptor 2A (Homo sapiens) (P28223 whole entry, looked up): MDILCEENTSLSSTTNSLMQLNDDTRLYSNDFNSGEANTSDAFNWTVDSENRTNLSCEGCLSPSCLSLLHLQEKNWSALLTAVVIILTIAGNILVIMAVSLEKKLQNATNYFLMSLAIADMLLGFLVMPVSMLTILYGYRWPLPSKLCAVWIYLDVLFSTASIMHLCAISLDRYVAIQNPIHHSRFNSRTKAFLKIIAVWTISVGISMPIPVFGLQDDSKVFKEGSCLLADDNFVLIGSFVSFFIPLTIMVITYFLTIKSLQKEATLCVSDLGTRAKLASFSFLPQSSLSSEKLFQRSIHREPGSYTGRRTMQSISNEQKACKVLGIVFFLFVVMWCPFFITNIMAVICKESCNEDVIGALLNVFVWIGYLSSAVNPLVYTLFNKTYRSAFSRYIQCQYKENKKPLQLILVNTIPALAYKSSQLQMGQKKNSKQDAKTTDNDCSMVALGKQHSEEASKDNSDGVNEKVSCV
Sequence of KiSS-1 receptor (Homo sapiens) (Q969F8 whole entry, looked up): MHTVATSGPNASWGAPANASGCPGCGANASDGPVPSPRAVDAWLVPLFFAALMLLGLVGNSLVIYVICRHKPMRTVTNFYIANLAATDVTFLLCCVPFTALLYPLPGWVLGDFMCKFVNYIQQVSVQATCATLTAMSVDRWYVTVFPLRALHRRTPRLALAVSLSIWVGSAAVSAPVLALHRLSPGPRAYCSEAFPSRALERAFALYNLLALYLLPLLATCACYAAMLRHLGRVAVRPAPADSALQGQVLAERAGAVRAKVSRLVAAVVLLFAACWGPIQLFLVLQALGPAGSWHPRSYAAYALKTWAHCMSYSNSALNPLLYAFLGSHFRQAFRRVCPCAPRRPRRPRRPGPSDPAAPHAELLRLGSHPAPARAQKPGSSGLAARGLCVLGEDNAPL
Sequence of Beta-2 adrenergic receptor (Homo sapiens) (P07550 whole entry, looked up): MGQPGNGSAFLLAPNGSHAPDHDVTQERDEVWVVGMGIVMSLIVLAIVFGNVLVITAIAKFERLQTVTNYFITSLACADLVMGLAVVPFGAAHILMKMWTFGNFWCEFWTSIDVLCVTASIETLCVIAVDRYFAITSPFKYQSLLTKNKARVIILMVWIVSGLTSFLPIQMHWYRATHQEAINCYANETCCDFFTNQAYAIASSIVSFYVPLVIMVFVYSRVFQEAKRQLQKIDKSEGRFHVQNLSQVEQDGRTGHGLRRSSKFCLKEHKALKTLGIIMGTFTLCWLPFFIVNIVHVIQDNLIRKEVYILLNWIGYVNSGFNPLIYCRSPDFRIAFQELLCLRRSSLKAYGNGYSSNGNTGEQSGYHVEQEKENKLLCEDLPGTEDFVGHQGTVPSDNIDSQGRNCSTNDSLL
Sequence of Muscarinic acetylcholine receptor M1 (Homo sapiens) (P11229 whole entry, looked up): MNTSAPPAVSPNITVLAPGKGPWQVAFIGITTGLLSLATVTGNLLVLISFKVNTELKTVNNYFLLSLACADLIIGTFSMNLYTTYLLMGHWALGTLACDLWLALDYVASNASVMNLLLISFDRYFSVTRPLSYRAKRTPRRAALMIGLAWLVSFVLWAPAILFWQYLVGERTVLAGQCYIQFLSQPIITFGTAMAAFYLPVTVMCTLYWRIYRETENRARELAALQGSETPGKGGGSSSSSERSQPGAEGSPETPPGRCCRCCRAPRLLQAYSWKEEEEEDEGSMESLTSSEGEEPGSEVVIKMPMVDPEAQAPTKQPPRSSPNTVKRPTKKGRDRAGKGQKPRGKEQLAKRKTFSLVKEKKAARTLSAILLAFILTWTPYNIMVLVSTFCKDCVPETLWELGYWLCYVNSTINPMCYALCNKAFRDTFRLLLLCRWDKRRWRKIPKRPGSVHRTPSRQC
Sequence of Gonadotropin-releasing hormone receptor (Homo sapiens) (P30968 whole entry, looked up): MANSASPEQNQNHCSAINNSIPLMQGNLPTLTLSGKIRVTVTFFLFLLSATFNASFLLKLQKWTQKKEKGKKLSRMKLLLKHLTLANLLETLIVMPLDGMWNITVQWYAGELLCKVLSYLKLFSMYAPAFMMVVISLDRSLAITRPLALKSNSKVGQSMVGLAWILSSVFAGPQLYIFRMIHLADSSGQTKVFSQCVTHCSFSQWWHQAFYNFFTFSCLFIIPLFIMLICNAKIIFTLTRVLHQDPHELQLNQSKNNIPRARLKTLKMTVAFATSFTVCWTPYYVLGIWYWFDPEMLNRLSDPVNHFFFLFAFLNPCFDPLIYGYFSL

O=c1[nH][nH]c2ccccc12
active: [2] 62.3 µM
not listed: [16] | [17] | [18]
inactive: all other assays above

CN1CCC(OC(c2ccccc2)c2ccccc2)CC1
active: [10] 0.0818 µM
not listed: [8] | [12] | [14] | [15] | [17] | [18]
inactive: all other assays above

CC(=O)OCC(=O)[C@@]12OC(C)(C)O[C@@H]1C[C@H]1[C@@H]3C[C@H](F)C4=CC(=O)C=C[C@]4(C)[C@@]3(F)[C@@H](O)C[C@@]12C
not listed: [8] | [9] | [10] | [11] | [13] | [16] | [18]
inactive: all other assays above

Nc1ccccc1Nc1ccccc1
active: [1] 48.7 µM | [2] 21.8 µM
not listed: [12] | [13] | [16] | [17]
inactive: all other assays above

Cc1cc(C(C#N)c2ccc(Cl)cc2)c(Cl)cc1NC(=O)c1cc(I)cc(I)c1O (stereo not drawn)
active: [1] 29.8 µM | [17] 5.61 µM
inactive: [2] | [3] | [4] | [5] | [6] | [7] | [12] | [14] | [15]

COc1cc(NCc2ccc3nc(N)nc(N)c3c2C)cc(OC)c1OC
not listed: [11] | [16] | [17]
inactive: all other assays above

Cc1c(F)c(N2CCNC(C)C2)cc2c1c(=O)c(C(=O)O)cn2C1CC1 (stereo not drawn)
not listed: [8] | [9] | [10] | [11] | [16] | [18]
inactive: all other assays above

CN(c1nccc(=O)[nH]1)C1CCN(c2nc3ccccc3n2Cc2ccc(F)cc2)CC1
not listed: [9] | [11] | [12] | [16] | [17]
inactive: all other assays above
